High-throughput results: PubChem BioAssay, National Center for Advancing Translational Sciences (NCATS)
Hits are enriched below; roughly 7.9% of the tested compounds scored in any of these assays.
KB-3-1 cytotox – KB-3-1 parental cell cytotoxicity | KB-3-1 viability, CellTiter-Glo ATP luminescence, 72 h | Potency, µM (top dose mostly 46.1 µM), usual class: cytotoxic | 1.4% of 400,000 active; also: % is scaled to controls: 0 for no effect and ±100 for the full control effect; nearly all actives have a fitted effect of over 60% in size
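Cytotoxicity measured as CellTiter-Glo luminescence after 72 h at 37 C. Compound titrations were pinned onto drug-naive KB-3-1 parental adenocarcinoma cells grown in DMEM with 10% FBS, and normalized data fitted to concentration-response curves.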
SW480 rereplic – inducers of DNA re-replication in SW480 colon cancer cells; SW480 DNA re-replication, Hoechst DNA content imaging, 48 h; Potency, µM (series often up to 46.1 µM), for the others: at the top dose re-replication activation, usual class: activators; 1.8% of 340,000 active; AID 624297; also: % of control where 0% means no effect; nearly all actives have a fitted effect of over 55% in size
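Per well, 250 cells were exposed to pinned compound for 48 hr. Nuclear DNA was visualised with Hoechst (40 min, 37 C) and total object intensity recorded by fluorescence scanning.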
HT1080 IDH1KD tx – kills HT-1080 cells with IDH1 knockdown | HT-1080 IDH1 knockdown viability, ATP luminescence, 48 h | Potency, µM (titrated, usually from 46.1 µM), for inactives: at the highest dose activity, negative = toxicity, usual class: cytotoxic | 2% of 360,000 active;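 also: 0% = DMSO wells and -100% = cell-free medium wells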
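Viability of IDH1-knockdown HT-1080 fibrosarcoma cells was assessed by CellTiter-Glo after 48 h at 37 °C with titrated compound; concentration-effect curves were classified by fit quality and response size.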
KB-V1 cytotox – KB-V1 MDR subline cytotoxicity. KB-V1 MDR cells viability, CellTiter-Glo, 72 h. Potency, µM (top dose mostly 46.1 µM), most hits filed as cytotoxic. 3.4% of 400,000 active. AID 1347076; also: % is scaled to controls: 0 for no effect and ±100 for the full control effect; nearly all actives have a fitted effect of over 60% in size
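Cells of the MDR subline KB-V1 are plated, dosed with compound at multiple concentrations, and incubated 72 h at 37 degrees C; CellTiter-Glo is then added and luminescence read after 10 min.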
MCF10A rereplic – inducers of DNA re-replication in MCF 10A breast cells | MCF 10A DNA re-replication, Hoechst nuclear intensity, 48 h | AID 624296 | 2.9% of 350,000 active | Potency, µM (titrated, usually from 46.1 µM), inactives show top-dose activity, positive = re-replication, most hits filed as activators; also: % of control where 0% means no effect; nearly all actives have a fitted effect of over 50% in size
HT1080NT lethal – kills 2HG-producing HT-1080-NT fibrosarcoma cells; Potency, µM (series often up to 46.1 µM), for the others: top-dose activity, negative = less viability, most hits filed as cytotoxic; HT-1080-NT fibrosarcoma viability, CellTiter-Glo ATP luminescence, 48 h; 1.6% of 360,000 active; AID 686970;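 also: NT is the 2HG producing partner of a matched IDH1 knockdown line; 0% = DMSO-treated cells and -100% = media-only wells without cells; nearly all actives have a fitted effect of over 55% in size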
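HT-1080-NT; 750 cells/well; 5% FBS RPMI; 48 h compound, 37 degrees C; CellTiter-Glo luminescence; curve fitting and curve-class assignment.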
The depositor's hits bear a star; i = inactive; ? = inconclusive; . = not tested or not shown; ! = not active in a repeat; [ ] = dose if it differs, or a comment. Calls follow the shape of the dose curve; as a rule, active = well fitted curve in the direction sought with a large enough effect; inconclusive = small, poorly fitted or top-dose-only effect, or another doubt; inactive = no such curve, though single readings can be large; an effect the other way counts as inactive or inconclusive. Potency is read from the fitted curve at half-maximal effect.

SMILES | KB-3-1 cytotox | SW480 rereplic | HT1080 IDH1KD tx | KB-V1 cytotox | MCF10A rereplic | HT1080NT lethal
O=C(Nc1cccc(C(=O)O)c1)Nc1cccc2ccccc12 | i | 4% | 6% | i | 3% | 11%
CC(C)C(=O)NN1c2ccccc2CCc2ccccc21 | i | -6% | 0% | i | 1% | -1%
COc1ccc(-c2ccc(CN3C(C)C(=O)N(Cc4cn(Cc5ccco5)nn4)CCS3(=O)=O)cc2)cc1 (configuration not stated) | ? | . | ? | ? | . | -27%
COc1ccc(/C=C2\C(=O)c3ccccc3OC2c2ccccc2)cc1 (configuration not stated) | ? | ? | ? | 7.3µM* | 10µM* | ?
COc1cc(CCC(=O)OCC(=O)NC2CCCC(C)C2C)cc(OC)c1OC (configuration not stated) | i | -6% | 14% | i | 0% | 4%
Cc1cccc(NC(=S)N(CCN(C)C)Cc2cc3cc(C)ccc3[nH]c2=O)c1 | i | 0% | ? | ? | ? | 16µM*
O=C(CN(C(=O)Cn1nnc(-c2ccc(F)cc2)n1)c1ccc(F)c(Cl)c1)NCC1CCCO1 (configuration not stated) | i | 7% | 1% | i | -3% | -1%
Cc1ccc(C)c(Cn2c(C3CC(=O)N(c4ccccc4C)C3)nc3ccccc32)c1 (configuration not stated) | i | . | . | i | . | .
Cc1cc(C(=O)N2CCN(c3ccccc3O)CC2)c(C)o1 | i | -3% | 1% | i | 10% | 7%
CCOC(=O)C1=C(C)Nc2ncnn2C1c1cccs1 (configuration not stated) | i | -12% | -5% | i | 3% | 0%
CCOC(=O)C(=CNc1nc(-c2ccccc2)c(C(=O)Nc2ccc(-c3ccccc3)cc2)s1)C(=O)OCC | i | 3.7µM* | 24% | i | 9.2µM* | 14%
O=C(CCSc1nnc2scc(-c3ccccc3)n12)Nc1nc(-c2ccccc2)ns1 | i | -3% | 13% | 10µM* | 2% | 13%
Nc1nc(SCc2ccccc2)cc(SCc2ccccc2)n1 | i | 8% | -13% | i | 8.2µM* | -6%
COc1ccc2c(/C=C/c3cc[n+](C)cc3)c[nH]c2c1 | 1.8µM* | -1% | -2% | ? | -14% | -22%
Cc1cc(C)c(C)c(S(=O)(=O)N2CCC(C(=O)N3CCN(c4ccc(F)cc4)CC3)CC2)c1C | i | 23% | 0% | i | 15% | -7%
Cc1ccc(/C=N/Nc2ccc3ccccc3n2)o1 | i | ? | -23% | 8.2µM* | 22% | -29%
C[C@H](CO)N1C[C@H](C)[C@@H](CN(C)C(=O)Nc2ccc(C(F)(F)F)cc2)Oc2c(NC(=O)Nc3ccc(C(F)(F)F)cc3)cccc2C1=O | 16µM* | -4% | ? | ? | ? | ?
Cc1ccc(S(=O)(=O)N(Cc2ccccc2)c2ccccc2C(=O)NCc2ccco2)cc1 | i | 3% | 3%[9.24 µM] | i | ? | 11µM*
Cc1c(Cl)c([N+](=O)[O-])nn1Cc1ccc(C(=O)Nc2ccc(Cl)cn2)o1 | i | 1% | -14% | 3.7µM* | ? | 0%
CN(Cc1cc(Cl)cc(Cl)c1O)Cc1c(O)ccc2ccccc12 | i | ? | ? | i | 23µM* | -22%
CN1C(=O)[C@H]2[C@@H](/C=C/c3ccccc3)N3C(=O)CN(CC4CC4)C(=O)[C@@]3(C)[C@H]2C1=O | i | -4% | 12% | i | -1% | 3%
Cc1ccc(N2N=C(c3ccc(F)cc3)CC2c2ccco2)cc1 (configuration not stated) | i | ? | -3% | i | 5.8µM* | 9%
Cc1nc2sc(C(=O)c3ccccc3)c(N)c2c(C)c1C | i | 1% | -2% | ? | -2%[9.22 µM] | -5%
CCn1cc(C(=O)NCC2CCCO2)c(=O)c2cc(S(=O)(=O)N3CCC(C)CC3)ccc21 (configuration not stated) | i | 0% | -15% | i | 1% | -26%
CN(Cc1cccc(F)c1)C(=O)c1cccc(S(=O)(=O)N2CCN(Cc3ccccc3)CC2)c1 | ? | -2% | -5% | ? | 13% | -1%
SMILES | KB-3-1 cytotox | SW480 rereplic | HT1080 IDH1KD tx | KB-V1 cytotox | MCF10A rereplic | HT1080NT lethal
Cc1ccc2cc(C#N)c(N3CCN(C(=O)c4ccccc4)CC3)nc2c1 | i | ? | -7% | i | 0.58µM* | 0%
CC(C(=O)N=Nc1c(O)[nH]c2ccccc12)n1cnc2ccccc2c1=O (configuration not stated) | i | ? | -4% | 18µM* | ? | 0%
Cc1cc(OC(C)C(=O)NCC2CCC(C(=O)O)CC2)c2c(C)c(C)c(=O)oc2c1 (configuration not stated) | i | -44% | 12% | i | ? | -4%
Cc1ccc(N=Nc2c(N)nn(-c3ccccc3)c2N)cc1 | ? | 13µM* | 9.2µM* | 6.5µM* | 15µM* | 10µM*
CC(=O)NCCc1nc2ccccc2n1CCc1ccccc1 | i | 6% | -3% | i | 5% | 0%
COc1cccc(NS(=O)(=O)c2ccc3[nH]cc(C(=O)NCCC(C)C)c(=O)c3c2)c1 | ? | -4% | ? | i | 17% | 12µM*
CCn1c(SCc2ccc(OC)c(F)c2)nc2ccccc2c1=O | i | 6% | -14% | ? | 18µM* | ?
COCCn1c(C)cc(C(=O)CSc2cc(C)c3ccccc3n2)c1C | i | 14% | -29% | 2.3µM* | 27% | -12%
CC(=O)C1=C(C)NC(SCC(=O)Nc2nc3ccccc3s2)=C(C#N)C1c1ccc(Cl)cc1 (configuration not stated) | ? | 16µM* | -3% | ? | 22% | -21%
CC(/C=N/NC(=O)c1cc(-c2ccccc2)nc2ccccc12)=C\c1ccco1 | 4.1µM* | 8.2µM* | ? | 7.3µM* | ? | ?
Cc1cccc(Nc2n[nH]c(C)c2[N+](=O)[O-])c1 | i | -3% | -20% | i | 0% | -29%
CCOC(=O)C1(CC)CC(CSc2nc3ccccc3[nH]2)OC1=O (configuration not stated) | i | -1% | 2% | i | 6% | 3%
Cc1ccc(C(=O)N/N=C/c2c(O)ccc3ccccc23)cn1 | i | 25% | ? | i | 24% | ?
Cc1cc(C(=O)CSc2nc3ccccc3[nH]2)c(C)n1CC1CCCO1 (configuration not stated) | 3.7µM* | 0% | ? | 2.3µM* | ? | 1%
COc1ccc(N(CC(=O)Nc2cc(C)ccc2OC)S(=O)(=O)c2c(C)noc2C)cc1 | ? | ? | ? | 9.2µM* | ? | ?
O=c1[nH]c(-[n+]2ccc3ccccc3c2)c(/C=N/N=C(\[O-])c2ccccc2)s1 | i | -8% | 0% | i | -46% | 15%
Cc1ccc(NC(=S)NC(=O)c2c(-c3ccccc3Cl)noc2C)cc1 | i | -5% | 5% | 21µM* | 16% | 10%
